Source: PubChem BioAssay
Compounds with a hit are over-represented: about 1.5% of the library has one in this group of screens.
FID counter – fluorescent intercalator displacement, NS3 helicase counter-screen; DNA fluorescent intercalator displacement, fluorescence; inhibition, % at 7.9 µM; 0.17% of 290,000 active; in the data active = inhibition above about 37%;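 note: 0% = vehicle and 100% = reference compound; higher means more ethidium bromide displaced from hairpin DNA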
RAD52 inh – inhibitors of human RAD52 DNA annealing; P43351; recombinant RAD52 DNA annealing, FRET fluorescence; inhibition, % at 18.7 µM; 0.46% of 360,000 active; AID 651710;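 active = every replicate showing at least 50% inhibition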
Glyco luc inh – blocks N-linked glycosylation in D54 reporter cells. D54 ERlucT glycosylation luciferase reporter, 24 h; percent of 100 nM tunicamycin response. reporter increase, % at 12.5 µM. 0.23% of 360,000 active;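 active = mean luciferase reporter signal, scaled so untreated is 0 and the glycosylation-blocking control 100, at or above a set limit in every replicate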;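 note: luciferase carries N-glycosylation sites so blocking glycosylation raises the light; 0% = median of neutral control wells and 100% = median of 100 nM tunicamycin wells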
RAD54 inh – RAD54 (human) branch migration inhibition; AID 602329; Q92698; 0.14% of 360,000 active; inhibition, % at 10.4 µM; RAD54 Holliday junction branch migration, FAM/BHQ fluorescence;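 active = mean normalized replicate activity at least 40 and at least half of replicates scoring 40 or more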;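 note: 0% = median of neutral control wells and 100% = median of positive control wells; inhibitors cause a drop in the FAM fluorescence signal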
Target sequence (Q92698 whole entry, looked up): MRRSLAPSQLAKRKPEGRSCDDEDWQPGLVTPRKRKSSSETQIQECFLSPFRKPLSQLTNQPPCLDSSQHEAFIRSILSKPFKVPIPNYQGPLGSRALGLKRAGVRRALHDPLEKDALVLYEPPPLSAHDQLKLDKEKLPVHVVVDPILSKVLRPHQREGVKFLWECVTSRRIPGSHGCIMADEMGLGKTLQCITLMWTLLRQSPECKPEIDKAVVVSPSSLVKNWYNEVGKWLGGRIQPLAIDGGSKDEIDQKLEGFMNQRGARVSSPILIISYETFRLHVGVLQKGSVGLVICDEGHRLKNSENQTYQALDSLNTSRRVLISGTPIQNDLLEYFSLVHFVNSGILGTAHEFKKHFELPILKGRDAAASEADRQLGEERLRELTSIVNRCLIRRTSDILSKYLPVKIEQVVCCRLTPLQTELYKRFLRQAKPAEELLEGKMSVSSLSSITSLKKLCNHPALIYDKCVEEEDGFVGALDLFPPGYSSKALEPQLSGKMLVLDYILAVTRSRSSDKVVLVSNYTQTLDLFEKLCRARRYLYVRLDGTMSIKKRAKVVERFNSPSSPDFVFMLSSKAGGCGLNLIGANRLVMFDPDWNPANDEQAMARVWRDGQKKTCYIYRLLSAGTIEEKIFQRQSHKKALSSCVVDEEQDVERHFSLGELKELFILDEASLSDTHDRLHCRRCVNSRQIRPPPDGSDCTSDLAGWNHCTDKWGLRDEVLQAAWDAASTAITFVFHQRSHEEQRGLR
CendR NRP1 mod – NRP-1/CendR interaction modulation; AID 602438; 0.85% of 360,000 active; FAM-RPARPAR peptide binding to NRP-1, fluorescence polarization; inhibition, % at 25 µM;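 active = inhibition or corrected inhibition above about 18%, plus a signal ratio from 0.5 to 1.5, limit read from the data, passing the limit was not always enough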
miR-122 sensor – blocks miR-122 activity in Huh7 sensor cells; activation (reporter increase), % at 12.5 µM; 0.3% of 340,000 active; Huh7 miR-122 Renilla luciferase sensor, 48 h; neutral wells = 0, positive control = 100;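 active = mean replicate activation score at least 90 and every replicate individually at or above 90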;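 note: higher luciferase means less miR-122 activity so hits act as miR-122 inhibitors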
* hit, by the source's call; . = no result given; [ ] = dose if it differs, or a comment.

SMILES | FID counter | RAD52 inh | Glyco luc inh | RAD54 inh | CendR NRP1 mod | miR-122 sensor
COc1ccc(S(=O)(=O)Nc2ccc(N3CCOCC3)cc2)cc1[N+](=O)[O-] | 3.0 | -6.0 | 1.8 | 2.9 | 24.8* | -2.4
CC(C)NC(=O)c1c(CSc2ccc(Cl)cc2)noc1C(=O)NCc1ccccc1 | . | -4.0 | -2.6 | -5.0 | 13.1 | -4.8
COc1ccc(C(=O)Nc2nc3c(s2)CCCC3)cc1S(=O)(=O)N1CCCc2ccccc21 | -8.0 | . | -19.4 | 12.1 | -4.8 | 115.0*
COc1cc(/C=C/C(=O)Nc2ccc(C)cc2)cc(OC)c1OC | -16.0 | . | 2.6 | . | 7.7 | .
COc1ccc(NC(=O)c2c(-c3c(Cl)cccc3Cl)noc2C)c(OC)c1 | -21.5 | -8.1 | 0.7 | -2.0 | 25.5* | -2.8
Cc1cc(N2CCN(C)CC2)nc2ccc(NC(=S)NC3CC3)cc12 | 4.8 | 45.4 | 0.0 | . | 8.6 | .
CN1C[C@H]2[C@@H](c3ccccc31)[C@H](CO)N2C(=O)Nc1ccccc1 | . | . | . | 0.5 | . | -16.7[16.7 µM]
NC(=O)COc1ncn(-c2ccccc2)n1 | -2.4 | -14.2 | 1.3 | -6.3 | 28.6* | .
CC(=O)N1CCN(C(=S)c2ccc([N+](=O)[O-])cc2)CC1 | -0.9 | . | 1.2 | -0.9 | 18.4* | 4.3
Cn1nc(CC(=O)N2CCN(c3ccccc3)CC2)c2ccccc2c1=O | -26.0 | . | 0.0 | 6.6 | 3.5 | 343.8*
O=C(Cn1ccc(NC(=O)OCc2ccccc2)nc1=O)NCc1ccc2[nH]ccc2c1 | . | -28.9 | 2.0 | -3.4 | 23.6* | -0.3
CCc1nc(Nc2cc(OC)ccc2OC)c2oc3ccccc3c2n1 | -15.8 | 4.0 | -2.7 | 1.1 | 25.4* | 1.8
O=C1C=C(c2cccs2)C[C@H](c2ccccc2)[C@H]1n1nnc([N+](=O)[O-])n1 | -8.1 | . | 25.5* | . | 6.6 | .
CNC[C@@H]1Oc2c(NC(=O)C3CCOCC3)cccc2C(=O)N([C@H](C)CO)C[C@H]1C | . | 1.4 | . | -10.7 | . | 3.0[16.7 µM]
O=C(C[C@H]1CC[C@@H]2[C@H](COC[C@H](O)CN2CC2CCCC2)O1)NCC1CC1 | . | -14.6 | . | . | . | .
CS(=O)(=O)N1CCN(c2ccc([N+](=O)[O-])c(N3CCOCC3)c2)CC1 | -4.2 | . | -1.7 | -6.0 | 28.2* | -2.2
Cc1ccc(/C=C2/SC(=S)N(C3CCCCC3)C2=O)o1 | -22.5 | -31.8 | 3.9 | -2.0 | -65.9 | 10.9
O=C(N/N=C/C=C\c1cccc([N+](=O)[O-])c1)c1ccccn1 | -0.3 | -9.0 | -0.4 | . | 27.7* | .
O=C(NCC(=O)N(c1ccccc1F)C(C(=O)NC1CCCC1)c1ccco1)c1ccco1 (configuration not stated) | -19.5 | -5.4 | -0.2 | . | 5.4 | .
COc1ccc2c3c([nH]c2c1)[C@H](CO)N(Cc1cccc(Cl)c1)CC31CCN(C)CC1 | . | 18.6 | . | . | . | .
CCCN1CCCc2cc(CN)ccc21 | 9.7 | . | 12.8 | -1.4 | 25.2* | -4.2
CC(C)NC(=O)N(C)C[C@@H]1Oc2ncc(C#CC3CC3)cc2C(=O)N([C@H](C)CO)C[C@H]1C | . | . | . | . | . | -9.7[16.7 µM]
COc1ccc(S(=O)(=O)Nc2cccc3c2O[C@H](CN(C)Cc2ccccc2)[C@H](C)CN([C@@H](C)CO)C3=O)cc1 | . | 1.9 | . | 11.5 | . | 3.8[16.7 µM]
O=C(c1ccc(-c2ccccc2)cc1)N1CCN(c2ccc3c(c2)C2CC3CCN2C(=O)OCc2ccccc2)CC1 (configuration not stated) | . | -10.5 | -5.8 | 5.7 | 31.8* | -5.2
O=C(NCCCN1CCOCC1)c1c(O)c2cc(Br)cc(Br)c2[nH]c1=O | 1.3 | . | 1.3 | 4.1 | -9.2 | -2.2
SMILES | FID counter | RAD52 inh | Glyco luc inh | RAD54 inh | CendR NRP1 mod | miR-122 sensor
CCN(CC)S(=O)(=O)c1cccc(C(=O)NC(Cc2c[nH]c3ccccc23)c2nnc3n2CCCCC3)c1 (configuration not stated) | -34.1 | . | -5.3 | 0.3 | 25.8* | -4.4
C[C@@H]1CN([C@H](C)CO)C(=O)c2cccc(NS(=O)(=O)c3ccc(Cl)cc3)c2O[C@@H]1CN(C)CC1CCCCC1 | . | 14.5 | . | -1.4 | . | 2.9[16.7 µM]
CO[C@H]1CN(C)C(=O)c2cc(NC(=O)NC3CCCCC3)ccc2OC[C@H](C)N(C)C[C@@H]1C | . | -19.0 | . | 4.9 | . | .
Cn1c(=NC(=O)COc2ccccc2)sc2ccccc21 | -7.7 | -1.3 | -2.9 | . | 25.5* | .
COc1cc(NC(=O)c2ccc(-c3c(C)noc3C)c3ccoc23)cc(OC)c1OC | . | 0.8 | 32.9* | 8.0 | -12.8 | -1.8
Cc1cc2cc(C=C(C#N)C#N)c(Cl)nc2cc1C | -3.3 | -61.2 | 38.0* | -5.9 | -0.7 | -1.2
COc1ccc2c3c(n(C)c2c1)[C@H](CO)N(CC1CC1)CC31CCN(C(=O)CN(C)C)CC1 | . | 54.1* | . | . | . | .
CC(C)(C)c1cc(C(=O)NNc2cccc(Cl)c2)n(Cc2ccccc2)n1 | -19.9 | -6.4 | -11.6 | -8.2 | -0.7 | 126.3*
CNC[C@H]1OCCCC[C@H](C)Oc2ccc(N(C)C)cc2C(=O)N([C@H](C)CO)C[C@@H]1C | . | -161.2 | . | -5.7 | . | 3.6[16.7 µM]
CO[C@@H]1CN(C)C(=O)c2ccc(NC(=O)CC(F)(F)F)cc2OC[C@H](C)N(C(=O)C2CC2)C[C@@H]1C | . | -44.0 | . | . | . | .
COc1ccc(C(C(=O)NC2CCCCC2)N(C(=O)c2ccco2)c2ccccc2OC)cc1 (configuration not stated) | -49.3 | 6.3 | -0.2 | 0.3 | 9.3 | .
CCN1C[C@@H]2[C@@H]3C(=O)N(Cc4ccccc4)C(=O)[C@@H]3[C@](Cc3ccccc3)(C1=O)N2C(=O)c1ccc(C(F)(F)F)cc1 | . | -16.8 | -0.3 | -1.0 | 0.7 | -0.8
CN(CC(=O)NNC(=O)c1cccnc1)S(=O)(=O)c1cc(Cl)ccc1Cl | -1.1 | -3.2 | -0.9 | 3.7 | 39.7* | 3.3
O=C1c2cccnc2-c2ncccc21 | 6.2 | . | 1.3 | 3.8 | 15.8 | 3.0
CCC(=O)c1cn(CC(=O)Nc2ccccc2)c2ccccc12 | 5.3 | -1.7 | 0.9 | 4.3 | 34.1* | 7.4
O=C(NC(NC(=S)Nc1c(Cl)cccc1Cl)C(Cl)(Cl)Cl)c1cccc([N+](=O)[O-])c1 (configuration not stated) | 4.0 | . | -6.5 | 12.6 | 0.7 | 173.7*
CC1CCN(C(=O)Cc2nn(C)c(=O)c3ccccc23)CC1 | -0.2 | . | 0.1 | 7.0 | 5.9 | -0.3
COCC(=O)N1C[C@@H](C)[C@H](OC)CN(C)C(=O)c2cc(NC(=O)c3ccc(F)cc3)ccc2OC[C@H]1C | . | -3.9 | . | -2.5 | . | -4.8[16.7 µM]
O=C(COC(=O)C1CC(=O)N(Cc2ccccc2)C1)Nc1ccccc1F (configuration not stated) | -9.6 | -4.3 | -0.3 | . | 25.8* | .
Cn1c(=O)c2[nH]c(NCCCN3CCOCC3)nc2n(C)c1=O | -3.3 | . | 1.9 | 5.5 | 22.3* | -9.1
COc1ccc(CN(C)C[C@H]2OCCCC[C@H](C)Oc3ccc(NS(=O)(=O)c4ccc(Cl)cc4)cc3C(=O)N([C@H](C)CO)C[C@H]2C)cc1 | . | 17.9 | . | -9.1 | . | -1.7[16.7 µM]
